Where “and” joins values, the source holds several entries; their conditions need not be identical. Equal values may be shown once. Hit rate of the full screen: of about 5,500 compounds, about 2,000 (36%) were called active. Roughly 18% stayed inconclusive and do not appear here. Rule as the data show it: active = normalized growth mostly below about 0.91 (no sharp cut-off); inconclusive = no clear call, values can overlap the other calls; inactive = mostly above about 0.92. This is one part of the list.
Experiment: chemical genetic growth profiling, strain panel (AID 1159580);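 also: tested at 20 µM; growth read once vehicle control cultures reached saturation at 30 °C; 1 = growth at the plate median or of vehicle wells; lower values mean less growth of the strain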
Conditions: S. cerevisiae deletion strains, growth OD

Measured: normalized growth

CCCCCCCCC(=O)NCc1ccc(O)c(OC)c1
inactive: locus YAL013W, strain DEP1, hits give low values 0.99 | locus YAL021C, strain ccr4, hits give low values 0.996 | locus YAL026C, strain drs2, hits give low values 1.01 | locus YAL030W, strain snc1, hits give low values 1 | locus YAL040C, strain CLN3, hits give low values 0.982 | locus YBL061C, strain skt5, hits give low values 1.01 | locus YBR009C, strain hhf1, hits give low values 0.987 | locus YBR021W, strain FUR4, hits give low values 0.958 | locus YBR023C, strain chs3, hits give low values 0.989 | locus YBR171W, strain sec66, hits give low values 0.983 | locus YBR229C, strain ROT2, hits give low values 0.988 | locus YBR231C, strain swc5, hits give low values 0.995 | locus YBR279W, strain paf1, hits give low values 1.01 | locus YCL011C, strain gbp2, hits give low values 0.981 | locus YCL016C, strain dcc1, hits give low values 0.984 | locus YCL029C, strain bik1, hits give low values 0.989 | locus YCL061C, strain MRC1 (second series), hits give low values 0.994 | locus YCL061C, strain MRC1, hits give low values 1 | locus YCL069W, strain vba3, hits give low values 0.979 | locus YCR088W, strain abp1, hits give low values 0.975 | locus YDL005C, strain med2, hits give low values 0.995 | locus YDL035C, strain GPR1, hits give low values 0.981 | locus YDL040C, strain nat1, hits give low values 1 | locus YDL074C, strain BRE1, hits give low values 0.981 | locus YDL101C, strain DUN1, hits give low values 0.976 | locus YDL134C, strain PPH21, hits give low values 0.976 | locus YDL185W, strain tfp1, hits give low values 0.991 | locus YDL192W, strain arf1, hits give low values 0.989 | locus YDR001C, strain nth1, hits give low values 0.988 | locus YDR069C, strain doa4, hits give low values 1 | locus YDR101C, strain arx1, hits give low values 0.98 | locus YDR137W, strain rgp1, hits give low values 1.03 | locus YDR150W, strain NUM1, hits give low values 0.989 | locus YDR159W, strain sac3, hits give low values 1.07 | locus YDR162C, strain NBP2, hits give low values 1.01 | locus YDR195W, strain ref2 1.04 | locus YDR297W, strain sur2, hits give low values 1 | locus YDR318W, strain mcm21, hits give low values 0.965 | locus YDR334W, strain swr1, hits give low values 0.997 | locus YDR335W, strain msn5, hits give low values 1.01 | locus YDR363W, strain ESC2, hits give low values 0.988 | locus YDR388W, hits give low values 0.981 | locus YDR392W, strain spt3, hits give low values 0.805 | locus YDR502C, strain sam2, hits give low values 0.978 | locus YEL003W, strain gim4, hits give low values 0.985 | locus YEL037C, strain rad23, hits give low values 0.982 | locus YEL061C, strain CIN8 (second series), hits give low values 0.982 | locus YEL061C, strain CIN8, hits give low values 0.998 | locus YER002W, strain NOP16, hits give low values 0.986 | locus YER015W, strain faa2, hits give low values 1.01 | locus YER016W, strain bim1, hits give low values 1.01 | locus YER110C, hits give low values 0.981 | locus YER111C, strain swi4, hits give low values 0.991 | locus YER155C, strain BEM2 (second series), hits give low values 0.964 | locus YER155C, strain BEM2, hits give low values 0.985 | locus YER167W, strain BCK2, hits give low values 0.978 | locus YFR010W, strain ubp6, hits give low values 1.02 | locus YGL078C, strain dbp3, hits give low values 0.992 | locus YGL086W, strain mad1, hits give low values 0.967 | locus YGL167C, strain pmr1, hits give low values 1 | locus YGL173C, strain kem1, hits give low values 1.01 | locus YGL227W, strain vid30, hits give low values 0.971 | locus YGL240W, strain doc1, hits give low values 0.994 | locus YGL248W, strain PDE1, hits give low values 0.981 | locus YGL253W, strain hxk2, hits give low values 1.03 | locus YGR078C, strain PAC10, hits give low values 1.01 and 1 | locus YGR135W, strain pre9, hits give low values 0.987 | locus YGR229C, strain SMI1, hits give low values 1 | locus YGR252W, strain gcn5, hits give low values 0.872 | locus YHR013C, strain ard1, hits give low values 0.992 | locus YHR027C, strain rpn1, hits give low values 1.02 | locus YHR030C, strain SLT2, hits give low values 0.988 and 1.01 | locus YHR079C, strain IRE1 (second series), hits give low values 0.985 | locus YHR079C, strain IRE1, hits give low values 0.985 | locus YHR094C, strain hxt1, hits give low values 0.979 | locus YHR129C, strain ARP1, hits give low values 0.988 | locus YHR142W, strain chs7, hits give low values 0.983 | locus YHR200W, strain rpn10, hits give low values 0.981 | locus YIL066C, strain RNR3, hits give low values 0.953 | locus YIL073C, strain SPO22, hits give low values 0.958 | locus YIL125W, strain kgd1, hits give low values 0.99 | locus YIR030C, strain dcg1, hits give low values 0.983 | locus YJL092W, strain hpr5, hits give low values 0.978 | locus YJL095W, strain BCK1 (second series), hits give low values 1 | locus YJL095W, strain BCK1, hits give low values 0.989 and 1 | locus YJL115W, strain asf1, hits give low values 0.988 | locus YJL129C, strain trk1, hits give low values 0.977 | locus YJL134W, strain LCB3, hits give low values 0.989 | locus YJL154C, strain vps35, hits give low values 0.983 | locus YJL164C, strain tpk1, hits give low values 0.972 | locus YJL166W, strain qcr8, hits give low values 0.991 | locus YJL168C, strain set2, hits give low values 0.99 | locus YJL187C, strain SWE1 (second series), hits give low values 0.978 | locus YJL187C, strain SWE1, hits give low values 1.02 | locus YJR043C, strain POL32, hits give low values 0.983 | locus YJR066W, strain TOR1, hits give low values 0.91

— PubChem BioAssay AID1159580 (chemical genetic matrix, 2015)
